# Hits are enriched below; roughly 21% of the tested compounds scored in any of these assays.
# NS1 inh = blocks influenza NS1 protein function; Potency, µM (top dose mostly 46.1 µM), for inactives: at the highest dose activity, positive = more growth; hit rate 0.4% among 270,000; AID 2326; calls by dose curve; further: potency means the concentration at half of the fitted maximal effect; actives are rising curves; nearly all actives have a fitted effect of over 50% in size
#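 A cell-based growth assay was used: compounds that relieve NS1-induced slow growth of budding yeast raise OD600. Assay medium was yeast nitrogen base with ammonium sulphate and -URA supplement, pH 6.0, with 2% galactose.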
# Pf growth 96h = inhibits malaria parasite growth, 96 h. Potency, µM (series often up to 28.7 µM), inactives show top-dose activity change, negative = inhibition, most hits filed as inhibitors. P. falciparum luciferase reporter growth, 96 h. hit rate 6.9% among 320,000; further: potency means the concentration at half of the fitted maximal effect; on the % scale 0 is the no-effect control and ±100 the full control effect
#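 Delayed-death screen, second-generation endpoint: infected erythrocytes, 2% hematocrit, 0.05% parasitemia final; 96 hours at 37 C, 5% CO2; luciferase detection reagent; luminescence decrease equals reduced growth.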
# Shiga toxin inh = Shiga toxin inhibition. inhibition, % at 38.7 µM. Vero cells, Shiga toxin protein synthesis inhibition reporter. hit rate 9.2% among 290,000; in the data active means inhibition mostly above about 28%, no sharp cut-off; inactive means mostly below about 43%; further: 0% is about no effect
# CHX counter = affects cycloheximide protein synthesis inhibition readout, counter-screen; cell reporter, cycloheximide protein synthesis inhibition counterscreen; max response, %; hit rate 12% among 300,000; in the data active means max response mostly above about 13%, no sharp cut-off; inactive means mostly below about 14%; further: read at 38.3 µM for the half of the compounds with a filed dose; 0% is about no effect
# Pf growth 48h = P. falciparum growth inhibition at 48 hours (one generation); P. falciparum luciferase growth in erythrocytes, 48 h; Potency, µM (series often up to 28.7 µM), inactives show at the highest dose activity change, negative = inhibition, hits mostly inhibitors; hit rate 5.9% among 310,000; further: potency means the concentration at half of the fitted maximal effect; on the % scale 0 is the no-effect control and ±100 the full control effect
#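 In quantitative HTS format, infected erythrocytes bearing luciferase-reporter parasites were treated for a single generation at 37 C. Luminescence after adding detection reagent served as the growth measure.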
# FBPA Giardia inh = inhibitors of Giardia lamblia fructose-1,6-bisphosphate aldolase; A8B2U2; purified Giardia FBPA; Potency, µM (highest dose often 59.6 µM), without a hit: top-dose activity, negative = inhibition, most hits filed as inhibitors; hit rate 0.71% among 290,000; AID 2451; further: potency means the concentration at half of the fitted maximal effect; on the % scale 0 is the no-effect control and ±100 the full control effect; nearly all actives have a fitted effect of over 55% in size
# Target sequence (A8B2U2 whole entry, looked up): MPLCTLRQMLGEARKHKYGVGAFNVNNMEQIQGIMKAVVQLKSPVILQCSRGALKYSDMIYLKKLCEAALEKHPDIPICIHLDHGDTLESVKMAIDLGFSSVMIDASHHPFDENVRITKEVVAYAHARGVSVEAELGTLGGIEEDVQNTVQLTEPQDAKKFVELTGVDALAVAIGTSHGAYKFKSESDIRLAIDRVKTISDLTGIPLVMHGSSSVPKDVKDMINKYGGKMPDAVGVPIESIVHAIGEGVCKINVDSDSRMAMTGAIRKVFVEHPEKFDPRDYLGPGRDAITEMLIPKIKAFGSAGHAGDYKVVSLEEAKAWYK
#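 40 nM FBPA preincubated 10 min at RT with compound (up to 57.5 uM final), then substrate plus GAPDH/TPI/NAD/arsenate coupling and diaphorase/resazurin added. Fluorescence read after 20 min at RT, 525/598 nm.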
# The depositor's hits bear a star; i = inactive; ? = inconclusive; . = no result shown. Unless noted, the call rests on the fitted dose curve; in most records, active means well fitted curve in the direction sought with a large enough effect; inconclusive means small, poorly fitted or top-dose-only effect, or another doubt; inactive means no such curve, though single readings can be large; an effect the other way counts as inactive or inconclusive.
SMILES,NS1 inh,Pf growth 96h,Shiga toxin inh,CHX counter,Pf growth 48h,FBPA Giardia inh
Cc1cc(Oc2nnnn2-c2ccccc2)ccc1Cl,-27%,2%,42,30*,.,3%
CC(NC(=O)C1CCCCC1)C(c1cccs1)N1CCN(C)CC1 (stereo unspecified),4%,-4%,-7,1,-1%,-2%
COc1ccc(C(=O)N=C2SC3CS(=O)(=O)CC3N2Cc2ccc(F)cc2)cc1 (stereo unspecified),-6%,4%,15,16,?,2%
COc1ccc(C)cc1NC(=O)CSCc1ccccc1C,-24%,-30%,.,3,-27%,4%
Cc1cc(C)n(CC(C)NC(=O)c2cc(COc3ccc(F)c(F)c3)on2)n1 (stereo unspecified),-23%,?,28*,19*,0%,-7%
Cc1nn2c(NCCCN(C)C)c3c(nc2c1-c1ccccc1)CCCC3,-2%,8.3µM*,-3,-2,15µM*,10%
COc1ccc(/C=C(/NC(=O)c2ccc(OC)cc2)C(=O)NCCc2c[nH]c3ccccc23)cc1,?,?,10,-2,?,-1%
COc1cccc(CNc2ncc(C(=O)Nc3cc(OC)c(OC)c(OC)c3)c(C)n2)c1,8%,?,1,13,10µM*,-6%
O=C(Cc1n[nH]c(=O)c2ccccc12)OCC(=O)c1ccccc1,.,-10%,.,.,7%,.
COc1ccc(CC(C)N2CCN(Cc3ccccc3)CC2)cc1OC (stereo unspecified),-3%,?,-9,-1,12%,-10%
O=C1CCc2cc(S(=O)(=O)NC3CCCCC3)ccc2N1,.,?,.,.,-22%,.
CCOC(=O)N1c2ccccc2Sc2ccccc21,0%,1%,9,-3,?,-1%
OB(O)c1csc2ccccc12,.,.,.,.,.,1%
c1ccc(OCCCc2nc(-c3ccncc3)no2)cc1,-38%,16%,14,-2,9%,0%
CCNC(=O)CSc1nc(-c2ccc(F)cc2)cs1,.,?,101*,32*,27%,3%
Cc1cc(C(=O)N2CCCC(CO)(Cc3ccc(F)cc3)C2)c(C)o1 (stereo unspecified),-22%,?,2,10,-19%,.
Cc1cccc(CSc2nc3nc(C)cc(C)n3n2)c1,-39%,-26%,-5,-1,16%,2%
Cc1nc2cc(-c3ccccc3)ccc2o1,-13%,18%,86*,32*,.,-6%
COC(=O)c1ccc2c(C)c(C(C)(C)O)[nH]c2c1,-22%,79%,37,15*,19%,-3%
Cn1nnnc1Sc1ncnc2scc(-c3ccc[nH]3)c12,.,?,.,.,10µM*,.
Cc1ccc(Nc2nnc(SCC3CCCCO3)s2)cc1 (stereo unspecified),-8%,?,54*,41*,-6%,-28%
CCC(C)(C)n1nnnc1CN1CCN(C(c2ccccc2)c2ccccc2)CC1,-50%,82%,10,-2,7.4µM*,4%
CSc1ccccc1OCc1cc(C(=O)N(C)Cc2cc(C)[nH]n2)no1,10%,11%,63,28*,-12%,.
CN(C(=O)c1cc2ccccc2oc1=O)C1(C)CCS(=O)(=O)C1 (stereo unspecified),.,129%,3,-1,-3%,5%
COc1ccc([C@@H]2[C@@H]3C(=O)N(C(C)(C)C)C(=O)[C@@H]3[C@]3(Cc4ccccc4)C(=O)N(c4cccc(F)c4)C(=O)N23)cc1,.,9.3µM*,.,.,?,.
SMILES,NS1 inh,Pf growth 96h,Shiga toxin inh,CHX counter,Pf growth 48h,FBPA Giardia inh
Cc1cc(/C=C(\C#N)C(=O)NC2CC2)c(C)[nH]1,7%,53%,94*,68*,165%,4%
CCCN(C1CCS(=O)(=O)C1)S(=O)(=O)c1cc(OC)ccc1OC (stereo unspecified),.,-13%,.,.,?,.
CC(C)(C)c1ccc(C(=O)NNc2cc(Cl)cc(Cl)c2)cc1,-40%,-25%,-3,-2,-10%,0%
c1cncc(-c2csc(NCc3ccco3)n2)c1,-47%,?,38*,32*,.,-2%
Cc1cc(=O)oc2c(N)c(O)ccc12,-34%,?,38*,17,-8%,-22%
CC(C)NC(=O)N1CC[C@@]2(CCCN(C(=O)c3ccncc3)C2)C1,.,.,.,.,.,2%
COc1cccc(Oc2cncnc2-c2ccc(OC)cc2O)c1,-140%,80%,-9,2,5.2µM*,11%
Cc1ccnc(SCC(=O)c2ccc(Br)s2)n1,.,6%,37,36*,36%,-4%
Fc1cccc2sc(N3CCOCC3)nc12,1%,?,52*,15*,41%,-3%
Cc1ccc(N2C(=O)CS(=O)C(c3ccccc3)C2=O)cc1C (stereo unspecified),15%,-11%,65*,28*,?,-3%
CCc1c(O)c2c(c(O)c1C(C)=O)C(=O)c1c(cc(O)c(C(=O)O)c1C(=O)O)C2=O,5%,.,.,.,.,.
CC1(C)Cc2c(C#N)c(NCCN3CCOCC3)nc(-c3ccccc3)c2CO1,-8%,-17%,-20,-2,-19%,5%
C/C(=N/NC(=O)c1ccc(Br)s1)c1cccnc1,-8%,7.4µM*,36,23*,39%,-4%
Cc1[nH]c2ccccc2c1C(=O)CSc1ccccn1,-5%,?,45,40*,14%,-21%
O=c1c(-c2ccccc2)nc2cnc(N3CCNCC3)nc2n1C1CC1,.,.,.,.,.,0%
CSc1cccc(NC(=O)CN(C)S(=O)(=O)c2ccccc2)c1,-5%,?,18,18*,20%,0%
CC(=O)Nc1ccc(-c2csc(NCc3ccco3)n2)cc1,23%,0%,44*,48*,162%,0%
Cc1c(S(=O)(=O)Nc2ccc3c(c2)OCCO3)c(=O)n(C)c(=O)n1C,0%,0%,-19,3,.,-2%
CC(=O)Nc1ccn(C2OC(C(COC(C)=O)NC(=O)C(C)NC(=O)OC(C)(C)C)C(OC(C)=O)C2OC(C)=O)c(=O)n1 (stereo unspecified),.,.,16,2,.,6%
COc1ccc(S(=O)(=O)N(C)c2ccc(C(=O)N3CCCC3)cc2)cc1OC,-29%,7%,6,-10,-7%,-1%
Cc1ccc(NC(=O)c2cc(S(=O)(=O)N(C)C)ccc2N2CCCC2)cc1S(=O)(=O)N(C)C,.,10µM*,.,.,?,.
COc1cc2ccccc2cc1C(=O)Nc1ccc(Cl)cn1,-4%,2%,.,16*,131%,1%
COc1ccc(NS(=O)(=O)c2ccc3c(c2)N(C(C)=O)CCO3)cc1,-9%,?,-2,7,10%,.
